# High-throughput results: PubChem BioAssay, several laboratories
# Compounds with a hit are over-represented: about 3.8% of the library has one in this group of screens.
# tim10-1 inh: inhibits growth of tim10-1 mutant yeast; S. cerevisiae tim10-1 ts strain growth, BacTiter-Glo, 24 h; AID 463190; 2.2% of 330,000 active; inhibition, % at 20 µM;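 active means inhibition of at least 40%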;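 further: mutant grown at 25 °C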
# PfHsp90 yeast 2: reduces growth (ATP signal) of yeast expressing P. falciparum Hsp90; S. cerevisiae expressing PfHsp90, BacTiter-Glo ATP, 48 h; yeast lacking PDR1 and PDR3 efflux regulators; inhibition, % at 9.4 µM; 0.32% of 310,000 active; AID 504621;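 active means every replicate shows inhibition above about 80%, whatever the replicate mean, limit read from the data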
# B2AR ag: agonists of human beta-2 adrenergic receptor inducing internalization; Am2.2-beta2AR cells, FAP receptor internalization, flow cytometry; response, % (test concentration not listed); 0.43% of 340,000 active; AID 504454;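 active means response above a set limit, near 3 SD of response in nonfluorescent compounds, cut at about 42% in these data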
# Target sequence (P07550 whole entry, looked up): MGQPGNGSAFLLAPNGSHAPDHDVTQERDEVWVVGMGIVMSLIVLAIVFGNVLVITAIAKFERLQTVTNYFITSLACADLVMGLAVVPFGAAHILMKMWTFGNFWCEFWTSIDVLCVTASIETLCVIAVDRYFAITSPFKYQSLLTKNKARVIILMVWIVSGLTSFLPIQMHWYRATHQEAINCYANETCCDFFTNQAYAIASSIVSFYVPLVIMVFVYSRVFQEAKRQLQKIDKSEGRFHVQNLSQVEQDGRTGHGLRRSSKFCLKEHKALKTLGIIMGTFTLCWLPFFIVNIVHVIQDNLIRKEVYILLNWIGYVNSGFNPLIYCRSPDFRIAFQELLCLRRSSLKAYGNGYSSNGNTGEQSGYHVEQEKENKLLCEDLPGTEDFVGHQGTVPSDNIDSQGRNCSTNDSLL
# TIM10 inh: TIM10 yeast growth inhibition. S. cerevisiae TIM10 strain growth, BacTiter-Glo luminescence, 24 h. inhibition, % at 10 µM. 1.4% of 330,000 active;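 active means inhibition of 40% or more at the single tested concentration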;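 further: wild-type TIM10 isogenic control strain grown at permissive 25 °C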
# tim23-1 inh: growth inhibitors of tim23-1 mutant yeast; S. cerevisiae tim23-1 growth, BacTiter-Glo luminescence, 24 h; inhibition, % at 20 µM; 1.3% of 330,000 active;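 active means growth inhibition of the mutant yeast at or above 50%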;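 further: temperature-sensitive mutant grown at 25 °C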
# tim10-1 conf: confirmation of tim10-1 mutant yeast growth inhibitors; AID 463213; 56% of 7,400 active; shares compounds with tim10-1 inh; S. cerevisiae tim10-1 ts strain growth, BacTiter-Glo, 24 h; inhibition, % at 20 µM;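 active means inhibition of yeast growth at or above a set limit in either of two repeat tests at 20 µM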;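 further: tim10-1 mutant grown at permissive 25 °C to find synthetic lethal compounds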
# Numbers stand for hits; i = inactive; nt = not tested or not shown.
SMILES,tim10-1 inh,PfHsp90 yeast 2,B2AR ag,TIM10 inh,tim23-1 inh,tim10-1 conf
COc1ccc(NC(=O)/C(C#N)=C\c2ccc(Br)o2)cc1,i,i,i,i,i,nt
CN(C(=O)c1cccc(NC(=O)Cc2ccc(NC(=O)C3CCN(C(=O)c4ccccc4)CC3)cc2)c1)C1CCCC1,nt,i,i,nt,nt,nt
COc1ccc(OC)c(C2=Nn3c(nnc3C3CCCCC3)SC2)c1,i,i,i,i,i,nt
O=C(Nc1ccc(C(F)(F)F)cc1)C1CCN(c2cnccn2)CC1,41.4,i,i,i,i,i
Cc1ccc(C(=O)C2CC2)cc1C,nt,i,i,nt,nt,nt
Cc1onc(-c2c(Cl)cccc2Cl)c1C(=O)N1CCN(c2ccc(F)cc2)CC1,i,i,i,i,i,nt
O=C(C[C@@H]1C/C=C\C[C@@H](Cc2ccc(F)cc2)C(=O)OCCNC1=O)N[C@H](CO)Cc1ccccc1,i,i,i,i,i,nt
CCc1ccc(CN(C)C(=O)c2cc(COc3ccc(OC)cc3Cl)on2)nc1,i,i,i,i,i,nt
COc1ccc(/C=N/NC(C)(C)C)c(OC)c1,i,i,i,i,i,nt
O=C1/C(=C/c2cccnc2)SC(=S)N1N1CCOCC1,52,i,i,i,i,40
O=C(c1cc2ccccc2[nH]1)N(Cc1cccnc1)CC1CCCN(C2CCCCC2)C1 (stereo unspecified),i,i,i,i,i,nt
c1ccc(CSc2nc3ccccc3[nH]2)cc1,i,i,i,i,i,nt
O=C(Nc1nc(-c2ccc(Cl)s2)cs1)c1cccs1,41.9,i,i,i,i,i
O=C(NCCc1csc(-c2ccc(Cl)cc2)n1)c1ccco1,43,i,i,i,i,i
O=C(NC1CCN(S(=O)(=O)c2ccccc2F)CC1)c1cccnc1,i,i,i,i,i,nt
Nc1cc(S(=O)(=O)N2CCCCC2)ccc1N1CCCCC1,45.2,i,i,i,i,i
Cc1ccc2c(c1)CCCN2CC(=O)N(C)c1c(N)n(Cc2ccccc2)c(=O)[nH]c1=O,i,i,i,i,i,nt
CCOc1c(Br)cc(CNc2ccc3c(c2)OCCO3)cc1OC,i,i,i,i,i,nt
CCCn1c(SCC(=O)N2CC(=O)Nc3ccccc32)n[nH]c1=O,i,i,i,i,i,nt
COc1cccc(OC)c1-c1nn2c(-c3ccco3)nnc2s1,45.3,i,i,i,i,31.3
COc1cc2c(cc1OC)C(C)N(C(=O)Nc1cc(C)cc(C)c1)CC2 (stereo unspecified),i,i,i,i,i,nt
CCCN1C(=O)c2ccc(C(=O)Nc3cc(C)ccc3O)cc2C1=O,44,i,i,i,i,i
Cc1ccc2c(c1)c1c3n2CCCNC3CCC1 (stereo unspecified),i,i,i,i,i,nt
O=C(NC1CCCC1)C(c1ccc(F)cc1)N(Cc1ccc(F)cc1)C(=O)CCl (stereo unspecified),57,i,i,i,i,33
COc1ccccc1N(C)S(=O)(=O)c1ccc(Cl)c(C(=O)Nc2ccccc2N2CCOCC2)c1,nt,nt,i,nt,nt,nt
SMILES,tim10-1 inh,PfHsp90 yeast 2,B2AR ag,TIM10 inh,tim23-1 inh,tim10-1 conf
CCc1ccc(NC2=NCC(=O)N2c2ccc3c(c2)OCCO3)cc1,42,i,i,i,i,i
O=C(Nc1nnc(C2=COCCO2)o1)c1ccc(F)cc1,i,i,i,i,i,nt
Cc1cc(/C=C(\C#N)C(=O)NCc2ccco2)c(C)n1C1CCCC1,46,i,i,i,i,i
O=[N+]([O-])c1cc(/C=N/NC(=S)Nc2ccccc2Cl)ccc1Cl,46.4,i,i,i,i,i
O=S(=O)(c1cccc(-c2cn3cc(Cl)ccc3n2)c1)N1CCOCC1,41.8,i,i,i,i,31.6
Cn1c(=O)c2c(nc(SCCN3CCOCC3)n2Cc2ccccc2Cl)n(C)c1=O,i,i,i,i,i,nt
COc1ccc(C(CC(=O)O)NS(=O)(=O)c2ccc3c(c2)N(C(C)=O)CC(C)O3)cc1 (stereo unspecified),i,i,i,i,i,nt
S=c1[nH]nc(Nc2ccc(Cl)cc2)s1,40.4,i,i,i,i,34.2
O=C(Nc1cccnc1)c1cn(-c2ccccc2)nc1-c1cccs1,43.2,i,i,i,i,42.9
CCOc1ccc(OCc2ccc(C(=O)N3CCCC(C)C3)cc2)cc1 (stereo unspecified),41,i,i,i,i,i
N=c1c2c(-c3ccccc3)c(-c3ccccc3)n(Cc3ccco3)c2ncn1CCO,43,i,i,i,i,i
Cc1ccc(-c2nc(N/N=C/c3cccc([N+](=O)[O-])c3)c3ccccc3n2)cc1,i,i,i,i,i,nt
Clc1cnc(N/N=C/c2cccs2)c(Cl)c1,i,i,i,i,i,nt
O=C(Nc1nnc(C2=COCCO2)o1)c1ccc(Br)cc1,42,i,i,i,i,39
O=C(c1cc2ccccc2oc1=O)N(Cc1ccco1)Cc1cccs1,i,nt,i,i,i,nt
COc1ccc(/C=C2\CCCC3C2=NC(=S)NC3c2ccc(OC)cc2)cc1 (stereo unspecified),46.1,i,i,i,i,i
COc1cccc(-c2nnc(SCN3C(=O)c4ccccc4C3=O)n2C)c1,42,i,i,i,i,33
CC(=O)c1c(C)[nH]c(C(=O)Nc2nc(-c3ccc(-c4ccccc4)cc3)cs2)c1C,45,i,i,i,i,i
CN1c2ccccc2-c2ccccc2S1(=O)=O,nt,i,i,nt,nt,nt
CN(C)C(=O)C12CCC(C)(c3nc4ccccc4nc31)C2(C)C (stereo unspecified),42.1,i,i,i,i,i
Nc1ncnc2c1ncn2[C@@H]1O[C@H](CO)[C@@H](O)[C@H]1O,i,i,i,i,i,nt
O=C(c1cc2ccccc2o1)N1CCN(S(=O)(=O)c2ccccc2)CC1,42.9,i,i,i,i,i
Cc1cc(-c2n[nH]c(=S)n2-c2ccccc2C)cs1,i,i,i,i,i,nt
COC(=O)C1(Cc2ccccc2)NC(c2ccc(F)cc2)C2C(=O)N(C)C(=O)C21 (stereo unspecified),i,i,i,i,i,nt
CCOC(=O)C1CCN(C(=O)COC(=O)c2nn(C)c(=O)c3ccccc23)CC1,i,i,i,i,i,nt
SMILES,tim10-1 inh,PfHsp90 yeast 2,B2AR ag,TIM10 inh,tim23-1 inh,tim10-1 conf
COc1ccccc1NC(=S)NCCc1ccc(F)cc1,48,i,i,i,i,i
COc1ccc(C(Nc2ccccn2)c2c(NC(=O)c3ccco3)sc(C)c2C)cc1 (stereo unspecified),41.1,i,i,i,i,i
COc1ccc(C(=O)N/N=C\c2coc3ccc(C)cc3c2=O)cc1,i,i,i,i,i,nt
O=C(/C=C/c1cccs1)c1cc(Cl)ccc1O,i,i,i,i,i,nt
CCOC(=O)C1Nc2ccc(C(F)(F)F)cc2C2c3ccccc3CC12 (stereo unspecified),56.8,i,i,i,i,53.3
Cc1noc(C)c1C(=O)Nc1cccc(S(=O)(=O)N2CCOCC2)c1,i,i,i,i,i,nt
NC(CCCCc1ccccc1)c1cccc2ccccc12 (stereo unspecified),i,nt,nt,i,i,nt
COCOc1cc(O)c(C(=O)/C=C/c2ccccc2)c(OCOC)c1,50.2,nt,i,i,i,41.2
COc1ccc(CN2CCN(c3nc4ccccc4s3)CC2)cc1,i,i,i,i,i,nt
Cc1ccc(OCC(=O)NNC(=S)NC(=O)C2CCCCC2)c(C)c1,47.1,i,i,i,i,i
